# Laboratory results as given in PMC7826789 (International Journal of Molecular Sciences, 2021).
# System: AURKC
row,SMILES,Kinases covered
1,CN1CCN(C(=O)c2ccc(NC(=O)Nc3ccc(N(C)c4ccnc(Nc5ccc(CS(C)(=O)=O)cc5)n4)cc3)cc2)CC1.Cl [GW830263A],AURKC
2,CCn1cc(-c2ccnc3[nH]c(-c4cccc(CN(C)C)c4)cc23)c(-c2ccc(NC(=O)N(C)C)cc2)n1 [GSK1070916],AURKC
3,COc1cccc(-c2c[nH]c3c(N/N=C/c4ccncc4)ncnc23)c1 [GW814408X],AURKC
4,CN(C)CCNC(=O)Nc1ccc(N(C)c2ccnc(Nc3ccc(CS(C)(=O)=O)cc3)n2)cc1.Cl [GW830900A],AURKC

# System: BLK
row,SMILES,Kinases covered
1,COc1cc2ncnc(Nc3cccc(Cl)c3F)c2cc1O[C@H]1CC[C@H]([C@@H]2NCCNC2=O)CC1 [BI00133844],BLK
2,Cc1ccc(C(=O)Nc2ccc(Nc3ccnc4cc(-c5ccccn5)ccc34)cc2O)cc1 [GW440146],BLK
3,COc1cc2ncnc(Nc3cccc(Cl)c3F)c2cc1O[C@H]1CC[C@@]2(CC1)NCCNC2=O [BI00113608],BLK
